Most compounds without a hit are left out; they make up all but 21% or so of the library.
CHX counter: counter-screen for Shiga toxin inhibitors: cycloheximide protein synthesis inhibition | cell reporter, cycloheximide protein synthesis inhibition counterscreen | max response, % | hit rate 12% among 300,000 | AID 2314; in the data active = max response mostly above about 13%, no sharp cut-off; inactive = mostly below about 14%; also: read at 38.3 µM for the half of the compounds with a filed dose; 0% is about no effect
Shiga inhibitor: Shiga toxin inhibition | Vero cells, Shiga toxin protein synthesis inhibition reporter | inhibition, % at 38.7 µM | hit rate 9.2% among 290,000; in the data active = inhibition mostly above about 28%, no sharp cut-off; inactive = mostly below about 43%; also: 0% is about no effect
Pf growth 96h: inhibits malaria parasite growth, 96 h; P. falciparum luciferase reporter growth, 96 h; hit rate 6.9% among 320,000; Potency, µM (top dose mostly 28.7 µM), inactives show at the top dose activity change, negative = inhibition, most hits filed as inhibitors; AID 504834; also: potency is read from the fitted curve at half-maximal effect; % is scaled to controls: 0 for no effect and ±100 for the full control effect
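P. falciparum expressing integrated firefly luciferase grown in erythrocytes (2% hematocrit, 0.05% parasitemia final) with compounds for 96 hours at 37 C, 5% CO2. Growth inhibition read as loss of luminescence after adding luciferase detection reagent.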
HCMV antiviral: human cytomegalovirus inhibition. hit rate 4.5% among 410,000. activity change, negative = inhibition, % at 57.5 µM. AID 1259415. HFF cells, HCMV-luciferase reporter, 72 h; hits give low values; in the data active = activity change below about -60%; inconclusive = no clear call, values can overlap the other calls; inactive = above about -39%; also: % is scaled to controls: 0 for no effect and ±100 for the full control effect
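Screen run at 2 compound doses on HFFs infected with reporter HCMV, MOI 1 PFU/cell. Luciferase activity from cell lysates at 72 h post infection gave inhibition relative to buffer-only and Salinomycin wells.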
HCV inh: blocks hepatitis C virus. Huh7.5.1 HCVcc-Cre infection, luciferase reporter, 44 h. hit rate 3.4% among 340,000. Potency, µM (highest dose often 41.8 µM), for inactives: top-dose activity change, negative = inhibition, most hits filed as inhibitors. AID 651820; also: potency is read from the fitted curve at half-maximal effect; % is scaled to controls: 0 for no effect and ±100 for the full control effect
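Infectious HCV cell culture screen: compound-treated cells (1,000/well, pre-plated 4 h) are infected with HCVcc-Cre at roughly 0.5 moi and grown 44 h. Infection is quantified by luciferase signal after 15 min substrate incubation at room temperature.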
Pf growth 48h: inhibits P. falciparum growth in the first generation, 48 h. P. falciparum luciferase growth in erythrocytes, 48 h. Potency, µM (top dose mostly 28.7 µM), for the others: at the highest dose activity change, negative = inhibition, hits mostly inhibitors. hit rate 5.9% among 310,000. AID 504832; also: potency is read from the fitted curve at half-maximal effect; % is scaled to controls: 0 for no effect and ±100 for the full control effect
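Growth was read as firefly luciferase luminescence after a 48 h, 37 C, 5% CO2 exposure of compounds to reporter-bearing P. falciparum cultures (0.1% parasitemia, 2% hematocrit final) in Albumax-supplemented RPMI 1640.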
Starred values were filed as active, the others as inactive; ? = inconclusive; / = no result shown; [ ] = another dose, or the depositor's remark. Unless noted, calls follow the shape of the dose curve; as a rule, active = well fitted inhibition curve with a large enough effect; inconclusive = small, poorly fitted or top-dose-only effect, or another doubt; inactive = no such curve, though single readings can be large or run the other way.

SMILES	CHX counter	Shiga inhibitor	Pf growth 96h	HCMV antiviral	HCV inh	Pf growth 48h
CC(=O)c1ccc(NS(=O)(=O)c2cccc(C)c2)cc1	36*	89*	/	109	10%	41%
COC(=O)c1cc2occc2n1CC(=O)Nc1ccc(C)cc1C	-2	-8	/	-63*	?	-12%
CC(C)OCCCNC(=O)c1cc2c(-c3ccc(Cl)cc3)nn(C)c2s1	/	/	/	157	/	/
Cc1ccc(N2CCN(Cc3nnc(-c4ccc5c(c4)OCO5)o3)CC2)c(C)c1	/	/	/	4	/	/
COc1ccc(OC)c(NC(=O)CN(Cc2ccc(F)cc2)C2CCCCC2)c1	-4	12	?	-93*	?	4.7µM*
CC(C)(C)C1=CC(CC(N)=O)(C(C)(C)C)OC1=O (centres undefined)	/	/	/	-23	/	/
CCc1nc(SCC(=O)N2CCN(c3ccccc3)CC2)c2oc3ccccc3c2n1	6	-10	-16%	-18	10µM*	2%
CCN(CC)CC(=O)c1c(N)n(Cc2ccccc2)c(=O)n(C)c1=O	2	-7	19%	-3	3%	-4%
CCCn1c(=S)[nH]c2cc(C(=O)N3CCc4ccccc43)ccc2c1=O	-2	-2	-10%	-39	?	24%
COc1ccc(C(CC(=O)N2CCCC(C)C2)c2c(OC)cc(OC)c3ccc(=O)oc23)cc1 (centres undefined)	5	-9	?	-32	11µM*	12µM*
CCOc1cccc(C2CC(=O)Nc3cc4c(cc32)OCCO4)c1 (centres undefined)	/	/	/	-22	/	/
O=c1c(-c2cnn(-c3ccccc3)c2)coc2cc(O)ccc12	47*	108*	39%	/	?	385%
COc1cccc(C(C(=O)NC(C)(C)C)N(Cc2ccco2)C(=O)CCC(=O)Nc2cc(C)on2)c1OC (centres undefined)	-2	14	?	-37	-16%	-13%
O=C(NCCc1ccccc1)C(=O)NCC1CCCN1S(=O)(=O)c1cccs1 (centres undefined)	/	/	?	-14	?	?
CSc1ccc(/C=C/C(=O)NC(=O)c2ccccc2O)cc1	9.6*	20	5%	19	3%	?
O=C1C=C(c2cccc(Br)c2)C[C@@H](c2ccc(Cl)cc2)C1	/	/	/	1	?	/
Cc1ccc2oc(=O)c3cc(C(=O)NCCN4CCc5ccccc5C4)sc3c2c1	-1	1	?	38	-3%[8.37 µM]	4.7µM*
Cc1sc2ncnc(N3CCN(Cc4ccccc4)CC3)c2c1-c1ccc(F)cc1	-8	2	13µM*	-10	?	13µM*
S=C(Nc1ccccc1)N1CCN(C/C=C/c2ccccc2)CC1	-2	-4	5%	-19	?	-11%
COc1ccc(CCNC(=O)c2cc(C(=O)c3cc(C)ccc3O)cn(CCc3ccc(OC)cc3)c2=O)cc1	0	13	3.3µM*	-5	?	6.6µM*
C#CCOCCOCCOCCNc1nc(N2CCN(C(=O)[C@H]([C@@H](C)CC)n3cc(CCCCN)nn3)CC2)nc(N2CCN(C(=O)[C@H](CCCCN)n3cc(CC(C)O)nn3)CC2)n1 (some centres undefined)	/	/	74%	-7	18%	-1%
COc1cc([N+](=O)[O-])ccc1NC(=O)Nc1cnccn1	-3	2	-4%	-61*	?	30%
COc1cccc(NC(=O)c2ncc(Cl)c(Cl)c2Cl)c1	32*	63*	235%	53	10%	439%
O=C(CN1C(=O)/C(=C/c2cccc(Cl)c2)SC1=S)NC1C=CS(=O)(=O)C1 (centres undefined)	2	2	42%	-23	8%	61%
CCN1CCN(c2ccc(NC(=O)c3cccc(N4CCCC4=O)c3)cc2)CC1	25*	58	90%	35	8%	70%
SMILES	CHX counter	Shiga inhibitor	Pf growth 96h	HCMV antiviral	HCV inh	Pf growth 48h
CCNC(=O)CC1C(=O)N(c2ccc(F)cc2)C(=O)N1Cc1ccc(OC)c(OC)c1 (centres undefined)	/	/	/	10	/	/
COc1ccc([C@@H]2C[C@H]3[C@@H](CN2S(=O)(=O)c2ccccc2)C(=O)C[C@@H](c2ccccc2F)N3S(=O)(=O)c2ccc(C)cc2)cc1	/	/	/	-26	/	/
Cc1cccc(C(=O)N2CCc3cc(-c4csc(NC(=O)CN5CCCC5)n4)ccc32)c1	9	9	?	-26	?	?
COc1ccc(COc2ccccc2C(=O)NCc2ccccc2)cc1F	7	-12	0%	-69*	10µM*	-3%
CC(C)Cc1nc2c(nnn2Cc2ccccc2F)c(=O)[nH]1	-2	-7	9.3µM*	-37	-9%	?
O=C(NCc1cccnc1)c1cc2nc(-c3cccs3)cc(C(F)(F)Cl)n2n1	-4	-8	9%	-7	?	-10%
COc1cccc(/C=N/NC(=O)c2[nH]c(C)c(C(=O)N/N=C/c3cccc(OC)c3O)c2C)c1O	40*	112	/	57	?	9.3µM*
CCOC(=O)c1cnc(-n2nc(C)cc2C)nc1NCCO	-2	-4	36%	18	-2%	?
CCOC(=O)N1CCN(C(=O)COC(=O)CSc2ccc([N+](=O)[O-])cc2)CC1	/	/	21%	-29	13%	7%
O=S(=O)(c1ccccc1)N(CC(O)Cn1c2ccccc2c2ccccc21)c1ccccc1 (centres undefined)	5	-24	2.3µM*	-15	?	?
Cc1ccc(OCCC(=O)OC(C)C(=O)NC2CC2)cc1 (centres undefined)	/	/	-5%	-6	7%	?
O=C(Nc1nc2ccsc2c(=O)s1)c1ccco1	27*	97*	27%	15	-9%	40%
CC(=O)C1=C(O)C(=O)N(CCCN2CCOCC2)C1c1ccccc1[N+](=O)[O-] (centres undefined)	35*	105*	-2%	/	3%	-13%
CC/C(=C(\c1ccc(O)cc1)c1ccc(OCCN(C)C)cc1)c1ccccc1	-12	-22	/	-67*	?	/
CCOC(=O)c1c(NC(=O)Cc2coc3cc(C)cc(C)c23)sc2c1CCC2	/	/	/	0	/	/
CCOC(=O)C1CCCN(C(=O)Nc2c(-c3ccccc3)noc2C)C1 (centres undefined)	-2	2	-11%	-5	20%	1%
CCNC(=O)NC(=O)COC(=O)CCc1nc(=O)c2ccccc2n1C	-1	-7	64%[5.75 µM]	?	12%	23%
COc1ccc(C2=C(N)c3ccccc3C2=O)cc1	42*	102	10µM*	14	13%	-5%
CC[C@H](C)N	-2	-8	/	/	/	/

Assay outcomes: PubChem, National Center for Advancing Translational Sciences (NCATS)
